# Compounds without any hit were thinned out: in the full panel of roughly 83,000, 20% have a hit.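 A percent growth of 40 corresponds to 60% growth inhibition; 0 means no net growth; -100 means all cells died. Active threshold: below 10.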 A number with no mark means an inactive call. Activity calls are given as the source filed them.
# System: NCI-H23 lung
# Assay: NCI-60 one-dose screen, 48 h (100 = growth as untreated, 0 = no growth, -100 = all killed)
# Conditions: 10 µM unless noted
row,SMILES,growth
1,Cc1ccc(OCCOCCOCCOCCOc2ccc(C)n(O)c2=S)c(=S)n1O,18.5%
2,CCN(CC)CCCC(Nc1c2ccc(Cl)cc2nc2ccc(OC)cc12)c1ccncc1 (centres undefined),80.7%
3,COc1cccc(C2C3=C(COC3=O)N(CCO)c3cc4c(cc32)OCCO4)c1 (centres undefined),12.5%
4,CN(C)CC1C(=O)O[C@H]2[C@H]1CC/C(COC(=O)NCc1ccc(Cn3c(=O)sn(CCCI)c3=O)cc1)=C\CC[C@@]1(C)O[C@@H]21 (some centres undefined),55.3%
5,CC(C)=CC(=O)C1C(=O)c2ccccc2C1=O,96.4%
6,Cn1cc(-c2ccc3c(Nc4cccc(NC(=O)Nc5cccc(F)c5)c4)ncnc3c2)cn1,47.1%
7,COc1cc2c(c(OC)c1OC)C(=O)CC(c1cccc(C(=O)Nc3ccc(Br)cc3)c1)O2 (centres undefined),60.3%
8,COc1cc2nc3cc([N+](=O)[O-])ccc3c(NCCCNCCO)c2cc1OC,-29.1% (active)
9,CCOC(=O)C1=CCC(n2cc(F)c(=O)[nH]c2=O)O1 (centres undefined),101%
10,Cc1nc2sc(C(=O)Nc3ccccc3)c(N)c2cc1C(O)c1ccccc1 (centres undefined),33.5%
11,C=C(CNCCO)[C@@H]1CC[C@]2(CO)CC[C@]3(C)[C@H](CC[C@@H]4[C@@]5(C)CCC(NCCO)C(C)(C)[C@@H]5CC[C@]43C)[C@@H]12 (some centres undefined),95.5%
12,COC(=O)CCc1c(/C=C2\N=C(c3ccc[nH]3)C=C2OC)[nH]c(C)c1C(=O)OCc1ccccc1,20.4%
13,CSc1nc(N)c2c(n1)NC(c1ccccc1)C1CCc3ccccc3C1=N2 (centres undefined),39.4%
14,CC(CN)[C@@H]1CC[C@]2(CO)CC[C@]3(C)[C@H](CC[C@@H]4[C@@]5(C)CCC(NCCO)C(C)(C)[C@@H]5CC[C@]43C)[C@@H]12 (some centres undefined),89.6%
15,O=S(=O)(c1ccc(NCSc2nc3ccccc3s2)cc1)c1ccc(NCSc2nc3ccccc3s2)cc1,102%
16,COc1ccc(Cn2cc(C(=O)N=Nc3c(O)[nH]c4ccc(Br)cc34)nn2)cc1,102%
17,Oc1ccc(C(c2ccc(O)cc2)c2ccc(Cl)cn2)cc1,-4.57% (active)
18,O=C(Nc1cccc(Cn2c(=O)[nH]c3ccc(Oc4ncccn4)cc3c2=O)c1)c1cccc(Cl)c1,48.6%
19,Cc1ccc(C(=O)Nc2ccc(CN3CCN(C)CC3)c(C(F)(F)F)c2)cc1C#Cc1cnc(N)c2ccccc12,-46% (active)
20,C[C@H]1c2ccccc2CN1CCCOc1cc2c(cc1OCC1CC1)C1(CCCC1)C(N)=N2,67.2%

row,SMILES,growth
1,CC1=C2[C@@H](CC1)[C@]1(C)O[C@@](C(C)C)(C[C@H]1OC(=O)CO)[C@H]2OC(=O)CCCc1ccccc1,81.4%
2,Oc1ccc(Cc2ccc(O)c3ncccc23)c2cccnc12,9.78% (active)
3,C=C(c1ccc(OC)c(/C=C/C(=O)c2cc(OC)c(OC)c(OC)c2)c1)c1cc(OC)c(OC)c(OC)c1,-33.2% (active)
4,COc1ccc(-c2nc(SCCC(C)C)nc(N/N=C(/C)c3ccc(N)cc3)c2C#N)cc1,92.9%
5,CCCCC1=C(Br)C(=O)c2ncccc2C1=O,95%
6,COc1ccc(/C(C)=C(\c2ccc(Cl)cc2)c2ccc(OCCCN(C)C)cc2)cc1,82.3%
7,CC(=O)/C(Br)=C/c1ccc(Br)o1,68.4%
8,CC(C)n1nc(-c2ccc3oc(N)nc3c2)c2c(N)ncnc21,2.3% (active)
9,CCCNNC(=O)c1ccc(CNC(=O)/C=C/c2ccccc2)cc1,50.3% [2.5 µM]
10,O=C(Nc1ncc(Cc2ccc(Cl)cc2)s1)C1=NCCCCN1,99%
11,COc1cc2c(c(OC)c1OC)CCC(c1cccc(C(=O)Nc3ccc([N+](=O)[O-])cc3)c1)O2 (centres undefined),47.2%
12,C=CCn1c(SCC(=O)Nc2ccc(C(=O)/C=C/c3ccc(Cl)cc3)cc2)nnc1-c1ccccc1,95%
13,c1ccc(Cn2cc3c(c2)-c2nc(Nc4ccccc4)ncc2CC3)cc1,71.7% [100 µM]
14,Clc1nc(N2CCC[N+]3(CC2)CC[N+]2(CCCNCC2)CC3)nc(N2CCC[N+]3(CC2)CC[N+]2(CCCNCC2)CC3)n1 (centres undefined),89.2%
15,C#C[C@]1(O)CC[C@H]2[C@@H]3CC=C4c5sc(-c6ccccc6)nc5CC[C@]4(C)[C@H]3CC[C@@]21C,84.1%
16,CCOC(=O)c1ccc2c(c1)[n+](=O)c(C(C)=O)c(C(F)(F)F)n2[O-],-16.9% (active)
17,COc1ccc2c(O)cc3c(c2c1)[C@H](CCl)CN3C(=O)c1cc2cc(NC(=O)CCN3CCOCC3)ccc2[se]1,-50.7% (active)
18,O=C(/C=C/C12c3ccccc3C(c3ccccc31)C1C(=O)NC(=O)C12)c1cccs1 (centres undefined),37.4%
19,O=C1c2cccnc2C(=O)c2c1c(C(=O)OCCCN1CCOCC1)c1ccccn21,-32.1% (active)

# Reference: PubChem BioAssay (NCI)
